In all, about 38,000 compounds went through this assay and about 1,200 (3.2%) showed an effect of 50% or more. The median lay at about -58%. Shown is part of a subset that was picked to be rich in strong results.

From ChEMBL document CHEMBL3988442, “University of Dundee, Small-Polar-MMV Screening Library” (2021) come the findings set out here.

The assay deals with Plasmodium falciparum. Put plainly: Calibr Malaria Delayed Death Assay SOP. Further details: scale not given: in the data most compounds retested in dose-response had high values. It counts as functional, organism-based. Conditions: concentration 4.99e-06 (unit not given; other assays of the set use mol/L).
Regarding `Cc1cnc(C(NC(=O)NCc2nc(C3CC3)no2)C2CC2)s1` (configuration not stated), the “Percent Effect” value is on record as -34.97%.
For the molecule `Cc1ccc(N2CCO[C@H]3CN(Cc4cccs4)C[C@H]32)nn1.O=C(O)C(F)(F)F.O=C(O)C(F)(F)F`, the “Percent Effect” value is listed as -16.91%.
To `CCN(CC)Cc1cc(=O)n2c(n1)CN(C(=O)c1ccnnc1)CCC2.O=C(O)C(F)(F)F` belongs -110.9%; to `Cc1ccc(CN2CC[C@H]3OCC[C@@]3(C(=O)N3CCCO3)C2)o1.O=C(O)C(F)(F)F`, -80.01%; to `CC(C)c1nnc2sc(CC3CN(C(C)C)CCO3)nn12` (configuration not stated), -105.6%.
To `CCCS(=O)(=O)N1Cc2nccn2CC(Cn2cncn2)C1` (configuration not stated) belongs -125.8%; to `NC(=O)C1CCN(c2nccc(-c3c[nH]nc3C3CCCCC3)n2)CC1`, 12.3%.
To `c1cc(-c2c[nH]nc2C2CCCCC2)nc(N2CCCCCC2)n1` belongs -3.373%.
For `c1cc(-c2n[nH]cc2-c2ccnc(N3CCCCCC3)n2)ccn1`, the “Percent Effect” value is 76.99%.
For the molecule `CC(NC(=O)N1CCNC(=O)CC1)c1c(F)cccc1Cl` (configuration not stated), the “Percent Effect” value is -91.59%.
For the molecule `COCCC(=O)N1CCC2(COCc3cnc(-c4cccnc4)nc32)C1` (configuration not stated), the “Percent Effect” value was -64.26%.
Consider `Cc1cncc(C(=O)N[C@@H]2CC[C@@H](N3CCOCC3)[C@@H]2O)c1`, for which the “Percent Effect” value is listed as -132.2%.
To `CNC(=O)c1ccc(C(=O)N2CCCC(n3ccnc3C)C2)cn1` (configuration not stated) belongs -171.6%; to `C=Cc1ccc(CN2C(=O)C3(CCNCC3)Nc3ccccc32)cc1`, 87.33%; to `NC(=O)c1ccc(CN2C(=O)C3(CCNCC3)Nc3ccccc32)cc1`, -6.416%.
Regarding `CC(C)c1ccc(CN2C(=O)C3(CCNCC3)Nc3ccccc32)cc1`, the “Percent Effect” value is 81.43%.
For `Cl.O=C1CC2(CCNCC2)C(=O)N1Cc1ccc(F)cc1` the value was -53.59%.
Regarding `Cl.O=C1CC2(CCCNC2)C(=O)N1Cc1ccc(F)cc1` (configuration not stated), the “Percent Effect” value is listed as -29.07%.
To `CN1CC2(CCN(Cc3cccc(C#N)c3)CC2)CC1=O` belongs -15.68%.
To `Cl.O=C1CC2(CCCNC2)C(=O)N1Cc1ccccc1` (configuration not stated) belongs -18.54%; to `CCN1CC2(CCC1=O)CCN(Cc1cccc(C#N)c1)CC2`, -206%.
Take `N#Cc1cccc(CN2C(=O)C3(CCNCC3)Nc3ccccc32)c1`: the “Percent Effect” value is 66.93%.
For `CCc1ncc2c(n1)CN(Cc1nnc(CC)o1)CC2` the value was -50.82%.
Consider `Cc1ccc(S(=O)(=O)Nc2ccc(-n3ccnc3C)nc2)cc1N(C)C`, for which the “Percent Effect” value was -25.67%.
To `CC1Oc2c(cccc2C(=O)N2CCCCCC2)NC1=O` (configuration not stated) belongs -198.9%; to `CN(Cc1ccc(-n2cccn2)cc1)c1nc(N)nc2c1CCNCC2`, 57.31%; to `O=C(O)Cn1ccc(=O)c2cc(Cl)ccc21`, -122.9%.
To `COc1cc(C)sc1C(=O)NCCC(=O)N(C)Cc1ccccc1` belongs 58.21%.
To `O=C(O)C(F)(F)F.O=C1[C@H]2CN(S(=O)(=O)C3CC3)C[C@H]2CN1Cc1cccnc1` belongs -0.2941%; to `CC(=O)Nc1cccc(-c2ccccc2CCN)c1`, -111.2%.
For `CN(Cc1cccnc1)c1nccc(N2CCN[C@H]3CS(=O)(=O)C[C@H]32)n1`, the “Percent Effect” value is -59%.
To `NC1CCCc2nc(-c3ccccc3)ncc21` (configuration not stated) belongs -87.16%.
For `CC(C)n1cc(N2CC(C(=O)N3CCc4ccccc4C3)CC2=O)cn1` (configuration not stated), the “Percent Effect” value is given as -62.91%.
To `OC1(CN2CCOC(Cn3cncn3)C2)CCCCC1` (configuration not stated) belongs -41.07%.
For `Cc1cc(S(=O)(=O)N2CCCc3ccccc32)sc1C(=O)O` the value was -124.8%.
To `Cc1ccc(NCCNC(=O)c2cc(CC(C)C)n[nH]2)nn1` belongs -140.2%; to `Cc1ccc(C(C(=O)NCCN2CCCCCC2)N(C)C)cc1` (configuration not stated), 58.29%; to `c1[nH]c(CC2CCCC2)nc1CN1CCCC2(CCOC2)C1` (configuration not stated), 81.53%.
With `Cn1cc(CN2CC[C@H](O)[C@@H]2Cc2ccccc2)cn1.O=C(O)C(F)(F)F`, the “Percent Effect” value is 22.75%.
To `CC(=O)Nc1nc2c(s1)C1(CCCC1)Nc1ccccc1S2` belongs -91.88%; to `COc1ncccc1CN1C[C@@H]2COC[C@]2(COc2cccnc2)C1.O=C(O)C(F)(F)F.O=C(O)C(F)(F)F.O=C(O)C(F)(F)F`, -33.52%.
Turning to `O=C(C1CCC1)N1C(CN2CCOCC2)[C@]2(O)CC[C@H]1CC2` (some centres not stated), the “Percent Effect” value is -122.6%.
Turning to `CC(C)c1nn(C)c(N(C)C)c1CNCC(O)c1ccccc1F` (configuration not stated), the “Percent Effect” value is -90.64%.
For `O=C(O)C(F)(F)F.O=C(O)C(F)(F)F.c1cc(CN2CCC3(CC2)COC(COCC2CC2)C3)ccn1` (configuration not stated) the value was -17.94%; for `Cc1nc2ccnn2c(C)c1CCC(=O)N1CCSCC1`, -118.8%.
For the molecule `Cc1cc2n(n1)CC(CNC1CCN(Cc3ccncc3)CC1)CN2` (configuration not stated), the “Percent Effect” value was found to be -3.89%.
For `COc1ccc2nnc(C(=O)NCC3CCCC3)nc2c1` the value was -78.39%.
For `Cc1nc(CNC(=O)NC2CCN(c3ncccn3)CC2)cs1` the value was -218.9%; for `CCCS(=O)(=O)NCCc1ncc(C)s1`, -127.4%.
For `CCSc1ncc(-c2cc(C3CCC3)nc(N)c2C#N)cn1` the value was -33.43%; for `CN1CCN(S(=O)(=O)c2cccnc2)c2cnccc21`, -116.1%; for `O=C(O)C(F)(F)F.O=C(c1ccc(O)cc1)N1C[C@@H]2OCCN(c3ncccn3)[C@@H]2C1`, 6.308%.
In the case of `COCCN1CCC(CNC(=O)CCc2cc(F)ccc2F)C1` (configuration not stated), the “Percent Effect” value is listed as -6.086%.
To `COc1ccc(CN(Cc2cncn2C)CC2CCCO2)cc1.O=C(O)CC(O)(CC(=O)O)C(=O)O` (configuration not stated) belongs -5.826%.
For `CC(N)Cc1ccccc1Sc1ccc(O)cc1.CC(N)Cc1ccccc1Sc1ccc(O)cc1.O=C(O)C(=O)O` (configuration not stated) the value was 71.69%; for `CCCS(=O)(=O)N1CCC2(CN(c3ccccc3)C(=O)CN2C)C1.O=C(O)C(F)(F)F` (configuration not stated), -40.82%; for `COc1c(CNCc2cccc(Cn3cccn3)c2)c(C)nn1C`, 6.408%.
For `O=C(NCCN1CCCCC1)c1nc2ccccc2c(=O)[nH]1`, the “Percent Effect” value is reported as -48.08%.
For `CCN1C(=O)CCCC12CCCN(C(=O)c1conc1C)C2` (configuration not stated) the value was -139.9%.
For `O=C(c1cccnc1SC/C=C/c1ccccc1)N1CC[C@H](O)C1` the value was -73.62%; for `COc1c(CNCC(c2cccc(F)c2)N(C)C)c(C(C)C)nn1C` (configuration not stated), 19.73%.
Regarding `CC(=O)C1(c2ccccc2)CCN(C(=O)CC2CNCCO2)CC1` (configuration not stated), the “Percent Effect” value is listed as -46.22%.
For `Cc1cccc(CN2CCC(NCC3CNc4cc(C)nn4C3)CC2)c1` (configuration not stated) the value was 85.82%; for `O=C(O)C(F)(F)F.O=C(O)C(F)(F)F.OCCN1CC2(CCN(CC3CC3)CC2)c2ccccc21`, -50.6%.
For the molecule `CC(C)c1nn(C)c(Cl)c1CNCC(O)c1cccc(F)c1.Cl` (configuration not stated), the “Percent Effect” value is 81.83%.
For `Cc1nn(C)c2c(=O)n(CC(=O)NCCN3CCCCCC3)ccc12` the value was 8.921%.
For `O=C(NCc1ccc(Cl)cc1Cl)NCC1(O)CCSC1` (configuration not stated) the value was 0.496%; for `Cc1nn(C)c(Oc2ccccc2)c1CNC1CCCCNC1=O` (configuration not stated), -0.05055%.
To `CN(Cc1nccs1)C1CCN(c2ncccn2)CC1` belongs -79.31%; to `CCOCc1nc2c(c(N(C)Cc3ccsc3)n1)CCNCC2`, 63.06%; to `Cc1ccc(-c2cn3c(n2)CO[C@@H](CNCc2cnn(C)c2)C3)cc1`, -51.89%.
On to `Cc1cccc(CN(Cc2ccccc2)Cc2nccs2)n1`, for which the “Percent Effect” value is on record as -42.32%.
For `CN(Cc1ccc(-n2cccn2)cc1)c1cc(N)nc(N)n1` the value was 39.62%; for `CN(Cc1cccnc1)Cc1cncc2c1CCN(c1ccccn1)C2.Cl.Cl.Cl`, -32.27%; for `COc1ccccc1CNC(=O)COc1ccc2c(c1)OCC2O` (configuration not stated), -166.7%.
For `O=C(Cn1nc(Br)nc1Br)N1CCCCC1` the value was -129.7%.
To `CC(C)NC(=O)c1nn(C)c(NC(=O)Cc2ccccc2)c1F` belongs -24.59%; to `Cc1cc2n(n1)CC(CNC1CCN(Cc3ccccc3C)CC1)CN2` (configuration not stated), 70.36%; to `OC1(CNCc2ccc(F)c(C(F)(F)F)c2)CCOC1` (configuration not stated), -5.548%.
Take `CCn1nc(CC(C)C)cc1C(=O)NCCCN1CCOCC1`: the “Percent Effect” value is -66.39%.
To `CC(C)C(=O)NS(=O)(=O)CCc1ccccc1` belongs -111.2%; to `Cc1cccc(C)c1OCCCN1CCN(CC2CCCO2)CC1` (configuration not stated), 11.15%; to `COc1ccc(-c2cc(CN)ccc2F)c(OC)c1OC`, 12.18%.
For `COc1ncccc1CNCc1c(C(C)C)nn(C)c1Cl` the value was 51.46%.
To `O=C(O)C(F)(F)F.O=C(c1cccnc1)N1CCC2(CC1)CC(Oc1ccccc1)CO2` (configuration not stated) belongs -74.94%.
For `O=C(NCCN1CCCCC1)C(c1ccccc1)N1CCCC1` (configuration not stated), the “Percent Effect” value is recorded as 79.97%.
To `COc1ccc(-n2ccc(C(=O)NCCN3CCCC(C)C3)n2)cc1` (configuration not stated) belongs 4.937%; to `Cc1cccc(CN(Cc2cccnc2)C2CC(C)(C)NC(C)(C)C2)n1.O=C(O)CC(O)(CC(=O)O)C(=O)O`, 40.19%.
To `COc1ccc(-c2ccccc2CCN)c(OC)c1OC` belongs 81.6%; to `Cc1cccc(N2CCOCC3(C2)CN(c2ccccc2)C(=O)CO3)n1.O=C(O)C(F)(F)F` (configuration not stated), -64.15%; to `CCS(=O)(=O)N1CCC2(CC1)CN(CC1CCOC1)c1ccccc12.O=C(O)C(F)(F)F` (configuration not stated), 19.88%.
For `CN(Cc1cccnc1)c1nc(-c2ccccn2)nc2c1CCNCC2` the value was 53.3%.
Regarding `CC(C)(CNC(=O)C1(c2cccc(Br)c2)CCOCC1)C(=O)O`, the “Percent Effect” value was -116.6%.
Consider `CCn1ncc2c1C(COC)CN(Cc1ccc(C)o1)C2` (configuration not stated), for which the “Percent Effect” value is -90.58%.
As to `Cc1cc2n(n1)CC(CNC1CCN(C(=O)c3ccco3)CC1)CN2` (configuration not stated), the “Percent Effect” value was -80.47%.
To `COCCN(Cc1ccccc1)C(=O)c1csc(-c2nnc[nH]2)n1` belongs -56.87%; to `Cc1ncc(CNC(=O)Cc2cccs2)c(C2CCCN2C)n1` (configuration not stated), -27.86%.
